Tau fluor counter: Counterscreen qHTS for Inhibitors of Tau Fibril Formation, Fluorescence Polarization. tau K18 P301L Alexa594 fluorescence, heparin fibrillization. Potency, µM (series often up to 57.7 µM), for inactives: top-dose activity change, negative = decrease. 280,000 compounds, 0.93% hits. AID 1463, 2008; also: potency is read from the fitted curve at half-maximal effect; nearly all actives have a fitted effect of over 55% in size
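Human tau K18 P301L (15 uM unlabeled, 0.24 uM Alexa 594-labeled) in 100 mM sodium acetate pH 7 with 20 uM heparin, 6 hr at 37 C. ThT 30 uM added, 1 hr ambient; Alexa 594 FP and total fluorescence read at 555/632 nm.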
Tau fibril FP: qHTS for Inhibitors of Tau Fibril Formation, Fluorescence Polarization; Microtubule-associated protein tau (Homo sapiens), P10636; K18 P301L tau heparin fibrillization, Alexa594 FP, 6 h; Potency, µM (doses to about 57.7 µM), for the others: top-dose activity, negative = inhibition, actives largely listed as inhibitors; 280,000 compounds, 0.39% hits; AID 1468, 2008; also: potency is read from the fitted curve at half-maximal effect; nearly all actives have a fitted effect of over 55% in size
Target sequence (P10636 561-689 P618L limits assumed): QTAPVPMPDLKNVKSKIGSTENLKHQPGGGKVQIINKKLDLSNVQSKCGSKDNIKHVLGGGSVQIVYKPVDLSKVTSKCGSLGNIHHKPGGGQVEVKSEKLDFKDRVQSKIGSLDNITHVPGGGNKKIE
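K18 P301L tau (15 uM unlabeled/0.24 uM Alexa 594-labeled, final) + compound + heparin 20 uM final; 100 mM NaOAc pH 7; 6 hr 37 C; ThT 30 uM final added, 1 hr RT; FP ex 555/em 632 nm.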
Sfp inh: qHTS Assay for Inhibitors of Bacillus subtilis Sfp phosphopantetheinyl transferase (PPTase). 4'-phosphopantetheinyl transferase ffp (Bacillus subtilis), Q9F4F7. Biochemical Sfp PPTase activity, qHTS. Potency, µM, for the others: largest response in the series, negative = inhibition, usual class: inhibitors. 310,000 compounds, 3.5% hits. AID 1490, 2009;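 also: the enzyme is Sfp with the accession as filed and its product quenches rhodamine fluorescence; potency is read from the fitted curve at half-maximal effect; 0% = enzyme reaction without inhibitor and -100% = no enzyme wells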
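After 15 min at room temperature with compound, 15 nM Sfp received 5 uM rhodamine-CoA plus 12.5 uM BHQ-2-ybbR (50 mM Hepes pH 7.6, 10 mM MgCl2). Rate came from the fluorescence difference over 30 min, ex 525/em 598 nm.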
Tau fibril ThT: qHTS for Inhibitors of Tau Fibril Formation, Thioflavin T Binding; recombinant tau K18 P301L (four-repeat tau fragment), heparin-induced fibrillization, ThT fluorescence; AID 1460, 2008; Potency, µM (top dose mostly 57.4 µM), for the others: top-dose activity, negative = inhibition, usual class: inhibitors; 270,000 compounds, 2.1% hits; Microtubule-associated protein tau (Homo sapiens), P10636; also: potency is read from the fitted curve at half-maximal effect; nearly all actives have a fitted effect of over 55% in size
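Heparin-induced (20 uM) aggregation of recombinant human K18 P301L tau, 15 uM unlabeled with 0.24 uM labeled, pH 7 acetate buffer, 6 hr at 37 C with compound. Fibrils quantified by 30 uM ThT fluorescence after 1 hr ambient incubation.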
FBPA coupling cs: qHTS Assay for Inhibitors of Fructose-1,6-bisphosphate Aldolase from Giardia Lamblia: Coupling assay counterscreen. coupling enzyme system counterscreen, AmpLite Red fluorescence. activity change, negative = inhibition, % at 58.2 µM, hits read low. 290,000 compounds, 0.67% hits. AID 2472, 2010; in the data active = activity change below about -30%
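Final compound at 57.5 uM, incubated 10 min at RT with coupling enzyme reagent (glyceraldehyde-3-phosphate), then 20 min with substrate and AmpLite Red detection. Fluorescence read at 525/598 nm; tests interference with the coupling assay, not aldolase inhibition.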
An asterisk follows results filed as active; ? = inconclusive; . = no result shown; [ ] = remark or other dose. In the library only some 5.2% were active in any assay of this set; here they are far more common. Unless noted, calls follow the shape of the dose curve; as a rule, active = well fitted curve in the direction sought with a large enough effect; inconclusive = small, poorly fitted or top-dose-only effect, or another doubt; inactive = no such curve, though single readings can be large; an effect the other way counts as inactive or inconclusive. Unless noted, % is scaled to controls: 0 for no effect and ±100 for the full control effect.

SMILES | Tau fluor counter | Tau fibril FP | Sfp inh | Tau fibril ThT | FBPA coupling cs
Cc1ccc(-n2c(C)cc(/C=C3\SC(=O)NC3=O)c2C)cc1 | . | . | -7% | . | 3
O=C(CN1CCCc2ccccc21)NC(=O)NCc1ccco1 | -20% | 10% | 35µM* | -14% | -9
COc1ccc(Oc2ncc3nc(-c4ccc(F)cc4)c(=O)n(Cc4cccs4)c3n2)cc1 | . | . | 6% | . | 6
CCn1c(=O)c2c(n3c(=S)[nH]nc13)-c1ccccc1CC21CCCCC1 | ? | -1% | 18µM* | ? | 6
CCOC(=O)c1nnc(-c2ccccc2)nc1Sc1c(Cl)cccc1Cl | ? | -6% | -7% | 11µM* | -5
Cc1nc(-c2ccc(C)c(S(=O)(=O)N3CCC(C(=O)NCc4ccc(Cl)cc4)CC3)c2)no1 | -14% | ? | . | 6% | .
CCC(C)(C)n1nnnc1C(c1cc2cc(OC)ccc2[nH]c1=O)N1CCc2ccccc21 (stereo not given) | -19% | -9% | -38% | ? | -21
CCOC(=O)c1c(-c2ccccc2)csc1NC(=O)C(C)NCCCN1CCOCC1 (stereo not given) | -6% | 9% | 40µM* | -16% | -6
CCN1CCN(Cc2c(O)ccc3c2O/C(=C\c2ccccc2)C3=O)CC1 | -6% | 8% | 8% | 5% | 2
Cc1ccc(-c2[nH]nc3c2C(c2cccnc2)C(C#N)=C(N)O3)cc1 (stereo not given) | -16% | 0% | -1% | -14% | -42*
CC1CCN(S(=O)(=O)c2ccc(N/N=C(/C#N)C(N)=O)cc2)CC1 | -30% | -7% | 2% | ? | -1
COc1ccc(NC(=O)c2cc3c(=O)n(Cc4cccnc4)ccc3nc2C)cc1Cl | -24% | -2% | . | ? | .
COC(=O)c1sccc1S(=O)(=O)N1CCN(c2cccc(C)c2)C(C)C1 (stereo not given) | -12% | -5% | . | -6% | .
CN(C)c1nc(-c2cccnc2)nc2ccccc12 | . | . | -17% | . | 1
Cc1ccc(C(=O)CCS(=O)(=O)c2ccc(Br)cc2)cc1 | . | . | 3% | . | -1
CC1Cc2nc(SCC(=O)N3CCN(c4ccccc4)CC3)n(CCc3ccccc3)c(=O)c2S1 (stereo not given) | -20% | 2% | 45µM* | ? | -6
N#Cc1ccccc1-c1ccc2ncnc(NCCN3CCOCC3)c2c1 | . | . | 37% | . | 2
Cc1nnc(SCc2cc(=O)c3ccccc3[nH]2)s1 | -2% | -10% | . | 2% | .
Clc1ccc(-c2nnc3sc(-c4ccccn4)nn23)cc1 | -2% | -3% | 11% | -1% | -3
Fc1ccc(Nc2ncnc3ccc(-c4ccoc4)cc23)cc1 | . | . | -28% | . | 0
CCOC(=O)c1ccc(NC(=O)Nc2ccc3c(c2)OCCO3)cc1 | 13µM*[quencher] | ? | 0% | ? | -1
O=C1/C(=C\c2cccc(O)c2)SC(=S)N1Cc1ccccc1 | . | . | -6% | . | 2
Clc1cccc2c1Sc1ccccc1CC2N1CCNCC1 (stereo not given) | -22% | -7% | 56µM* | ? | -1
CCCCC1=CC2=C(c3ccco3)C(=O)C(C)(OC(=O)c3ccc(OC)cc3)C(=O)C2=CN1CCCCO (stereo not given) | -13%[11.6 µM] | -4%[11.6 µM] | ? | ? | -6
CC1=NOC(=O)/C1=C/c1ccc(O)cc1 | 6% | 4% | 40µM* | -7% | 3
SMILES | Tau fluor counter | Tau fibril FP | Sfp inh | Tau fibril ThT | FBPA coupling cs
COc1cc([N+](=O)[O-])ccc1-c1ccc(/C=N/NC(=O)c2ccccc2O)o1 | ? | 4% | 4% | 1.6µM* | 3
O=C1Nc2ccc(F)cc2C12Nc1ccccc1-c1nnc(SCc3ccccc3F)nc1O2 (stereo not given) | ? | ? | 2% | 25µM* | -10
COCCn1c(C)cc(C2=NNC(=Nc3ccccc3)SC2)c1C | -29% | -15% | 22µM* | ? | 0
COC(=O)c1sc2nc3c(cc2c1N)COC(C)(C)C3 | -7% | 4% | ? | -13% | -3
O=C1/C(=C/c2c[nH]c3ccccc23)CCC/C1=C\c1c[nH]c2ccccc12 | 7.9µM*[quencher] | 8% | 50µM* | ? | -8
N#CCCN1CCN(C(=S)c2ccc(-c3cccc(Cl)c3)o2)CC1 | -28% | 2% | 45µM* | ? | -8
C[C@]12CC[C@@H]3c4ccc(O)cc4CC[C@H]3[C@@H]1CC[C@H]2O | -7% | -1% | 10% | -7% | 2
CCCCCCCC#Cc1ccccc1/C=N/S(=O)c1ccc(C)cc1 (stereo not given) | -12%[11.6 µM] | 1%[11.6 µM] | 25µM* | ? | 5
CC(=O)N1[C@H](C)C=C[C@]1(Cc1ccccc1)C(=O)NCc1ccc(C)o1 | -5% | 1% | 22µM* | 4% | -2
Fc1ccc(-c2noc3ncnc(NCC4CCN(Cc5ccc(Cl)cc5)CC4)c23)cc1 | -21% | -3% | . | -7% | .
CC(C)NC(=O)N1CCC2(CC1)CCN(C(=O)c1cccc(F)c1)CC2 | . | . | 6% | . | 4
CC(C)c1ccc(/C=C/C(=O)N2CCCCCC2)cc1 | -14% | 0% | -9% | ? | 0
Cc1ccc(NC(=O)CSc2nc3c(oc4ccccc43)c(=O)n2Cc2ccco2)cc1 | -24% | -8% | . | -11% | .
O=C1NC(=O)/C(=C\c2ccc(Br)o2)S1 | . | . | ? | . | 1
CCOc1cc(N2CCOCC2)c(OCC)cc1NC(=O)c1ccccc1C | -6% | 8% | 4% | -1% | -2
Cc1ccc(CNC(=O)CCS(=O)(=O)c2cc(Br)cc3c2N(C(=O)C2CC2)CC3)o1 | 1% | 0% | 10µM* | 1% | -8
